From PubChem BioAssay AID493045 (Broad Institute, 2011)
Potency and affinity values are given separately. Active and inactive are the calls of the source.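 The calls were made as follows: active = viability loss with fitted half-maximal dose at or below ten times the top valid dose; inconclusive = flat loss of 30 to 70 percent, or a poor fit; inactive = flat within 30 percent, weak potency, or rising signal.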

Assay: viability loss in BJeLR (HRASV12) cells, primary screen, Ras selective lethality project, cell-based, Alamar Blue, dry powder (AID 493045)
Conditions: BJeLR (HRASV12) fibroblasts viability, 48 h; series mostly up to 45 µM; activity change, negative = viability loss: at the top concentration

Question: Which “activity change, negative = viability loss” value does the source give for `COc1ccc(N(C(=O)CO)C(C(=O)NCCc2ccccc2)c2cccs2)cc1Cl` (stereo unspecified) here?
Answer: 4.42% (inactive)

Question: For `CCC(=O)N(c1ccc(OC)c(Cl)c1)C(C(=O)NCCc1ccccc1)c1cccs1` (stereo unspecified), which “activity change, negative = viability loss” value is on record?
Answer: 0.399% (inactive)

Question: For `COCC(=O)N(c1ccc(OC)c(Cl)c1)C(C(=O)NCCc1ccccc1)c1cccs1` (stereo unspecified), which “activity change, negative = viability loss” value is on record?
Answer: 1.62% (inactive)

Question: For `O=C(c1[nH]ncc1[N+](=O)[O-])N1CCN(C(c2ccccc2)c2ccccc2)CC1`, which “activity change, negative = viability loss” value is on record?
Answer: 0.972% (inactive)

Question: Which “activity change, negative = viability loss” value does the source give for `COc1ccc(N(C(=O)[C@@H](C)Cl)C(C(=O)NCCc2ccccc2)c2cccs2)cc1Cl` (stereo partly specified) here?
Answer: -1.18% (inactive)

Question: With `COc1ccc(N(C(=O)CSc2ncccn2)C(C(=O)NCCc2ccccc2)c2cccs2)cc1Cl` (stereo unspecified) as the compound, how does the “activity change, negative = viability loss” value read?
Answer: 13.6% [at 38 µM] (inactive)
